Experimental findings from PubChem BioAssay (NCI) are described below.

Test systems include T-47D breast; BT-549 breast; MDA-MB-435 melanoma; SW-620 colon; MCF7 breast; HCT-116 colon; HCC-2998 colon; KM12 colon.
Holding throughout (assay): NCI-60 one-dose screen, 48 h (100 = growth as untreated, 0 = no growth, -100 = all killed)
What all share (settings): 10 µM

This is part of a sample that, as a whole, favours compounds with a hit. Of some 83,000 tested, about 20% had one in any assay.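 Activity criterion: percent growth below 10, measured after cells in 96-well plates were exposed to a single compound concentration for 48 hours.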 A number with no mark means an inactive call. Calls of active or inactive are those of the source.

Consider `CC1(CO)CCCC12OCCO2` (configuration not stated), for which the growth in the experiment with T-47D breast was 111%; in the experiment with BT-549 breast it was 99.9%; in the experiment on MDA-MB-435 melanoma, 92.8%; in the experiment with SW-620 colon, 108%; with MCF7 breast, 95.2%; in the experiment with HCT-116 colon, 105%. The values for the growth in the experiment on HCC-2998 colon and in the experiment with KM12 colon were 111% and 112%, respectively.
Regarding `CNCCCNCCCN1C(=O)c2ccc3c4c(ccc(c24)C1=O)C(=O)N(CCCNCc1ccccc1OC)C3=O`, the growth in the experiment on T-47D breast was -30.3% (active); with BT-549 breast, 78.1%; in the experiment with MDA-MB-435 melanoma, -58.6% (active); in the experiment with SW-620 colon, -19% (active); in the experiment with MCF7 breast it was -51.7% (active); in the experiment on HCT-116 colon, -8.97% (active). The values for the growth in the experiment on HCC-2998 colon and in the experiment on KM12 colon were -9.5% (active) and -16.9% (active), respectively.
For `N#C/C(=C/c1cc([N+](=O)[O-])ccc1Cl)C(N)=O`, the growth in the experiment on T-47D breast is 90.4%; in the experiment with BT-549 breast it was 96.8%; in the experiment on MDA-MB-435 melanoma, 71.5%; with SW-620 colon, 46.6%; in the experiment on MCF7 breast, 57.3%; in the experiment with HCT-116 colon it was 10% (active). The growth with HCC-2998 colon is 106%; in the experiment with KM12 colon it was 91.5%.
On to `C=CCn1ccc(=O)nc1SC`, for which the growth was 97.2% in the experiment on T-47D breast; 105% in the experiment with BT-549 breast; 108% with MDA-MB-435 melanoma; 103% with SW-620 colon; 100% in the experiment with MCF7 breast; 112% with HCT-116 colon. Besides, the values for the growth in the experiment with HCC-2998 colon and in the experiment on KM12 colon were 103% and 104%, respectively.
Turning to `COc1cccc(C(=O)NNc2nc(N3CCOCC3)nc(N3CCN(C(c4ccccc4)c4ccccc4)CC3)n2)c1`, the growth was 59.2% with T-47D breast; 87.9% in the experiment on BT-549 breast; 96.8% with MDA-MB-435 melanoma; 96.5% in the experiment on SW-620 colon; 79.8% in the experiment with MCF7 breast; 85.4% with HCT-116 colon. The results for the growth in the experiment on HCC-2998 colon and with KM12 colon were 100% and 77.7%, respectively.
For the molecule `COc1ccc(-c2cc(/C=C3\C(=O)Nc4cc(Cl)ccc43)[nH]n2)cc1OC`, the growth is 96.5% in the experiment on T-47D breast; 80.1% in the experiment on BT-549 breast; 7.28% (active) in the experiment with MDA-MB-435 melanoma; 47.1% with SW-620 colon; 32.2% in the experiment on MCF7 breast; 50.9% in the experiment with HCT-116 colon. For the same molecule, the growth in the experiment on HCC-2998 colon was 98.8%; in the experiment with KM12 colon it was 64.4%.
With `CC(=O)CS(C)(=O)=O`, the growth with T-47D breast was 109%; in the experiment on BT-549 breast it was 109%; in the experiment with MDA-MB-435 melanoma it was 106%; in the experiment with SW-620 colon, 102%; in the experiment on MCF7 breast, 105%; with HCT-116 colon, 107%. In addition, the growth in the experiment on HCC-2998 colon is 102%; in the experiment with KM12 colon, 114%.
Regarding `CC(=O)N(O)c1ccc(/C=C/c2ccccc2)cc1`, the growth in the experiment with T-47D breast is 20.5%; in the experiment on BT-549 breast, 43.5%; in the experiment on MDA-MB-435 melanoma, 55.1%; in the experiment with SW-620 colon, 23.3%; in the experiment on MCF7 breast, 16.7%; in the experiment with HCT-116 colon, 19.7%. The results for the growth in the experiment on HCC-2998 colon and with KM12 colon were 14.3% and 47.9%, respectively.
As for `O=S(=O)(O)C1(O)CCCCC1`, the growth with T-47D breast was 85.7%; in the experiment on BT-549 breast, 112%; in the experiment on MDA-MB-435 melanoma, 89.2%; with SW-620 colon, 81.5%; with MCF7 breast, 78%; in the experiment with HCT-116 colon, 50.9%. Further, the growth is 110% in the experiment on HCC-2998 colon and 82.9% with KM12 colon.
`COc1ccc2nc(C)cc(Nc3ccc(Cl)cc3)c2c1`: the growth with T-47D breast was 102%; in the experiment on BT-549 breast, 103%; with MDA-MB-435 melanoma, 108%; with SW-620 colon it was 106%; in the experiment with MCF7 breast, 89%; in the experiment on HCT-116 colon, 101%. Besides, the growth with HCC-2998 colon and in the experiment with KM12 colon was 107% in each case.
Regarding `COc1ccc(C(=O)/C=C/c2cc(-c3ccc4c(c3)OCO4)n[nH]2)cc1OC`, the growth is 43.8% in the experiment with T-47D breast; 41.4% with BT-549 breast; 73.5% in the experiment on MDA-MB-435 melanoma; 36.4% with SW-620 colon; 27.2% with MCF7 breast; 18.4% in the experiment with HCT-116 colon. Further, the growth with HCC-2998 colon was 91.3%; in the experiment on KM12 colon, 54.1%.
Turning to `Nc1ncc(-c2ccc(C(F)(F)F)cc2)c(NC2CCCCCC2)n1`, the growth is 20.5% in the experiment on T-47D breast; 48.3% in the experiment on BT-549 breast; 37.1% with MDA-MB-435 melanoma; 37.4% with SW-620 colon; 25% in the experiment with MCF7 breast; 26.3% in the experiment with HCT-116 colon. The growth with HCC-2998 colon was 35.1%; with KM12 colon it was 31.6%.
As for `Cc1nc2cc(-n3c(-c4ccc(F)cc4)nc4ccccc4c3=O)ccc2n1Cc1ccccc1`, the growth in the experiment on T-47D breast is -29% (active); in the experiment with BT-549 breast, 2.3% (active); with MDA-MB-435 melanoma, -32.6% (active); in the experiment on SW-620 colon it was 11.6%; in the experiment on MCF7 breast, -24.9% (active); with HCT-116 colon, -18.8% (active). The growth in the experiment with HCC-2998 colon is 61.7%; with KM12 colon, 18.7%.
On to `Cc1cc(/C=C2\SC(=Nc3ccccc3)N(C3CCCC3)C2=O)c(C)n1-c1ccc(Cl)cc1`, for which the growth in the experiment on T-47D breast is -49.3% (active); with BT-549 breast it was -57.6% (active); with MDA-MB-435 melanoma it was -82.4% (active); in the experiment with SW-620 colon, -61.6% (active); in the experiment on MCF7 breast, -56.5% (active); with HCT-116 colon, -50.5% (active). Besides, in the experiment with HCC-2998 colon, the growth is -83.8% (active).
As for `O=C1/C(=C/c2ccc(O)cc2)Cc2ccc(Cl)cc21`, the growth is 80.4% in the experiment with T-47D breast; 59% in the experiment with BT-549 breast; 78% with MDA-MB-435 melanoma; 98.7% with SW-620 colon; 58.8% in the experiment on MCF7 breast; 88.4% in the experiment on HCT-116 colon. In addition, the growth was 115% in the experiment with HCC-2998 colon and 87.6% with KM12 colon.
Consider `C=CCNC(=S)NN`, for which the growth in the experiment with T-47D breast was 50.5%; with BT-549 breast it was 99.2%; in the experiment with MDA-MB-435 melanoma it was 95.4%; with SW-620 colon it was 85.5%; in the experiment on MCF7 breast, 8.89% (active); in the experiment with HCT-116 colon it was 6.82% (active). Moreover, the growth in the experiment on HCC-2998 colon was 107%; with KM12 colon it was 98.6%.
